According to the antibiotic and cytotoxicity screens of Wong et al. (2023):
The whole screen tested about 39,000 compounds, of which about 1,500 (3.8%) were called active. Many of the other results were omitted from the sample, so actives are more common in it than they were.

test system: HSkMC (human skeletal muscle cells); test: cytotoxicity call (relative viability < 0.9); details: 10 µM

Structure (SMILES) | cytotoxicity call
C[C@@H]1CN([C@@H](C)CO)C(=O)c2cc(NS(=O)(=O)c3ccc(Cl)cc3)ccc2O[C@@H]1CN(C)Cc1ccc(Oc2ccccc2)cc1 | active
CC(C)NC(=O)N(C)C[C@@H]1OCCCC[C@H](C)Oc2ccc(NC(=O)Nc3ccc(C(F)(F)F)cc3)cc2C(=O)N([C@@H](C)CO)C[C@H]1C | inactive
CC(C)NC(=O)Nc1ccc2c(c1)C(=O)N([C@@H](C)CO)C[C@H](C)[C@H](CN(C)Cc1ccc(C(=O)O)cc1)O2 | inactive
CN1C(=O)c2cc(NC(=O)C3CCOCC3)ccc2OC[C@H]2O[C@H](CC(=O)NCc3ccc4c(c3)OCO4)CC[C@H]21 | inactive
O=C1CN(S(=O)(=O)Cc2ccccc2)C[C@@H]2[C@@H](c3ccc(C#Cc4ccc(F)cc4)cc3)[C@H](CO)N12 | inactive
C[C@@H]1CCCCO[C@@H](CN(C)S(=O)(=O)c2cn(C)cn2)[C@H](C)CN([C@@H](C)CO)C(=O)c2cc(NS(=O)(=O)c3ccc(F)cc3)ccc2O1 | inactive
COc1ccc(NC(=O)Nc2ccc3c(c2)CC(=O)N([C@@H](C)CO)C[C@H](C)[C@@H](CN(C)Cc2ccc(C(F)(F)F)cc2)O3)cc1 | inactive
O=C(CCCCCCC(=O)N/N=C/c1cc(I)cc(I)c1O)NO | active
C[C@@H]1CN([C@@H](C)CO)C(=O)c2cccc(NS(=O)(=O)c3cn(C)cn3)c2O[C@@H]1CN(C)S(=O)(=O)c1ccccc1 | inactive
Cc1cc(C(=O)Nc2cccc3c2O[C@H](CN(C)Cc2ccc(Oc4ccccc4)cc2)[C@@H](C)CN([C@@H](C)CO)C3=O)n(C)n1 | inactive
C[C@@H]1CCCCO[C@H](CN(C)C(=O)CCC(F)(F)F)[C@@H](C)CN([C@H](C)CO)C(=O)c2cc(NC(=O)c3ccccc3)ccc2O1 | inactive
C[C@@H]1CN([C@@H](C)CO)C(=O)Cc2cc(NC(=O)Nc3ccc4c(c3)OCO4)ccc2O[C@@H]1CN(C)Cc1ccc(C(F)(F)F)cc1 | inactive
C[C@@H]1CN([C@@H](C)CO)C(=O)c2cc(NC(=O)Cc3cn(C)c4ccccc34)ccc2O[C@@H]1CN(C)S(C)(=O)=O | inactive
C[C@@H]1CN([C@H](C)CO)C(=O)c2cc(NC(=O)Nc3ccccc3)ccc2O[C@@H]1CN(C)C(=O)Nc1cccc2ccccc12 | active
COc1ccc2ccccc2c1-c1c(OC)ccc2ccccc12 | inactive
C[C@@H]1CN([C@H](C)CO)C(=O)Cc2cc(NC(=O)Nc3ccc(C(F)(F)F)cc3)ccc2O[C@H]1CN(C)CC1CCCCC1 | active
COc1ccc(NC(=O)Nc2ccc3c(c2)C(=O)N([C@H](C)CO)C[C@@H](C)[C@H](CN(C)Cc2ccc(Cl)c(Cl)c2)OCCCC[C@H](C)O3)cc1 | active
Cc1ccc(S(=O)(=O)Nc2ccc3c(c2)C(=O)N([C@@H](C)CO)C[C@H](C)[C@H](CN(C)C(=O)Nc2ccccc2)OCCCC[C@@H](C)O3)cc1 | inactive
Cc1ccc(S(=O)(=O)Nc2ccc3c(c2)CC(=O)N([C@H](C)CO)C[C@H](C)[C@H](CN(C)C(=O)Nc2cccc4ccccc24)O3)cc1 | inactive
C[C@@H]1CCCCO[C@H](CN(C)Cc2ccc(Cl)c(Cl)c2)[C@@H](C)CN([C@H](C)CO)C(=O)c2cc(NC(=O)c3ccncc3)ccc2O1 | inactive
Fc1cccc(-c2csc(COc3ccccc3Cl)n2)c1 | inactive
C=CC[C@@H](CC(=O)N[C@@H](CO)Cc1ccccc1)C(=O)NC[C@@H](OC(=O)[C@@H](CC=C)Cc1ccc(F)cc1)c1ccccc1 | inactive

Structure (SMILES) | cytotoxicity call
Cc1noc(C)c1NC(=O)N(C)C[C@H]1Oc2c(NC(=O)c3cnccn3)cccc2C(=O)N([C@@H](C)CO)C[C@@H]1C | inactive
C[C@@H]1CN([C@@H](C)CO)C(=O)c2cc(NC(=O)CCCCCC(=O)Nc3ccccc3N)ccc2O[C@@H]1CN(C)Cc1ccc(-c2ccccc2)cc1 | inactive
O=C(/C=C/c1ccc(O)c(O)c1)O[C@@H]1C[C@](OC(=O)/C=C/c2ccc(O)c(O)c2)(C(=O)O)C[C@@H](OC(=O)/C=C/c2ccc(O)c(O)c2)[C@H]1O | inactive
CO[C@@H]1CN(C)C(=O)c2ccc(NS(=O)(=O)c3cn(C)cn3)cc2OC[C@H](C)N(CCC(F)(F)F)C[C@H]1C | inactive
COc1ccc([C@H]([C@H](Cc2ccccc2)OC(C)=O)N(CC#C[C@@H](O)c2ccccc2)[C@@H](Cc2ccccc2)C(OC)OC)cc1 | inactive
C[C@]12C=CC(=O)N[C@@H]1CC[C@@H]1[C@@H]2CC[C@]2(C)[C@@H](C(=O)Nc3cc(C(F)(F)F)ccc3C(F)(F)F)CC[C@@H]12 | inactive
C=CCC[C@H](Cc1ccc(F)cc1)C(=O)OC[C@@H](Cc1c[nH]c2ccccc12)NC(=O)[C@@H](CC=C)CC(=O)N[C@@H](CO)Cc1ccccc1 | inactive
C[C@@H]1CN([C@@H](C)CO)S(=O)(=O)c2ccc(C#CCN(C)C)cc2O[C@@H]1CN(C)Cc1ccccc1F | inactive
C[C@@H]1CN([C@@H](C)CO)C(=O)c2cc(NC(=O)CCC(F)(F)F)ccc2O[C@@H](C)CCCCO[C@@H]1CN(C)C(=O)CCC(F)(F)F | inactive
CCCCCCOC(=O)/N=C(/N)c1ccc(NCc2nc3cc(C(=O)N(CCC(=O)OCC)c4ccccn4)ccc3n2C)cc1 | active
O=C(C[C@@H]1C=C[C@H](NC(=O)CN2CCOCC2)[C@@H](CO)O1)NC1CCCCC1 | inactive
C[C@@H]1CCCCO[C@H](CN(C)Cc2ccc3c(c2)OCO3)[C@H](C)CN([C@@H](C)CO)C(=O)c2cc(NS(=O)(=O)c3ccccc3)ccc2O1 | inactive
Cc1sc(Nc2ccccc2)nc1-c1ccc(Cl)cc1 | inactive
COCCNC(=O)C[C@H]1CC[C@H]2[C@@H](COC[C@@H](O)CN2C(=O)Nc2ccc3c(c2)OCO3)O1 | inactive
Cn1cnc(S(=O)(=O)N2C[C@@H](O)COC[C@H]3O[C@@H](CC(=O)NC4CCCC4)CC[C@@H]32)c1 | inactive
COCC(=O)N1C[C@H](C)[C@H](OC)CN(C)C(=O)c2cc(NC(=O)c3cc(C)on3)ccc2OC[C@@H]1C | inactive
COc1ccc(NC(=O)N(C)C[C@H]2OCCCC[C@H](C)Oc3ccc(NC(=O)c4ccccc4)cc3C(=O)N([C@H](C)CO)C[C@H]2C)cc1 | inactive
C/C=C/COc1nc2c(c(=O)n(C)c(=O)n2C)n1C | inactive
COc1ccc(NC(=O)Nc2ccc3c(c2)CC(=O)N([C@H](C)CO)C[C@H](C)[C@H](CN(C)Cc2ccc(Oc4ccccc4)cc2)O3)cc1 | inactive
C[C@@H]1CN([C@@H](C)CO)C(=O)c2cccc(NC(=O)c3nc4ccccc4s3)c2O[C@@H]1CN(C)Cc1ccc(C(F)(F)F)cc1 | inactive
C[C@H]1CN([C@@H](C)CO)C(=O)c2c(c3ccccc3n2C)-c2ccccc2CO[C@@H]1CN(C)Cc1cccc2c1OCCCO2 | inactive
C[C@H](CO)N1C[C@H](C)[C@H](CN(C)C(=O)C2CCCCC2)Oc2cc(C#Cc3ccncc3)ccc2S1(=O)=O | inactive

Structure (SMILES) | cytotoxicity call
Nc1c2c(nc3ccccc13)CCCC2 | inactive
C[C@@H]1CN([C@@H](C)CO)C(=O)c2cccc(NC(=O)Nc3ccc(C(F)(F)F)cc3)c2O[C@H]1CN(C)Cc1ccccc1 | active
COc1ccccc1CNC(=O)C[C@H]1CC[C@H]2[C@@H](COC[C@H](O)CN2C(=O)Nc2ccc(F)cc2)O1 | inactive
COC(=O)c1c(CC[C@@H](CO)NC(=O)N[C@H](Cn2cc(-c3ccccc3C)nn2)C(C)C)oc(C(C)=O)c1C(=O)OC | inactive
CC(C)(C)C(=O)Nc1ccccc1F | inactive
CC[C@@H]1COCCC(=O)N1 | inactive
C[C@@H]1CN([C@H](C)CO)C(=O)c2cc(NC(=O)CCC(F)(F)F)ccc2O[C@@H](C)CCCCO[C@H]1CN(C)Cc1ccc(Cl)c(Cl)c1 | active
C[C@@H]1CN([C@@H](C)CO)C(=O)Cc2cc(NC(=O)Cn3cnnn3)ccc2O[C@@H]1CN(C)C(=O)Nc1cccc2ccccc12 | inactive
C[C@H](CO)N1C[C@H](C)[C@@H](CN(C)C(=O)C2CCOCC2)Oc2ncc(-c3cccc(C#N)c3)cc2C1=O | inactive
N[C@@H]1CC[C@@H](c2ccc(Cl)c(Cl)c2)c2ccccc21 | active
COc1cccc(C(=O)Nc2ccc3c(c2)C(=O)N(C)[C@@H]2CC[C@H](CC(=O)NCCCN4CCOCC4)O[C@H]2CO3)c1 | inactive
Oc1cccc2ccccc12 | active
COc1ccc([C@@H]2CC(=O)c3c(O)cc(O[C@@H]4O[C@H](CO[C@@H]5O[C@@H](C)[C@H](O)[C@@H](O)[C@H]5O)[C@@H](O)[C@H](O)[C@H]4O)cc3O2)cc1O | inactive
C[C@@H]1CN([C@H](C)CO)C(=O)CCCn2nncc2CO[C@H]1CN(C)C(=O)Nc1cccc(C(F)(F)F)c1 | inactive
C#CCN(O[C@@H](/C=C/[C@@H](O)Cc1ccccc1)C1CC1)[C@@H](Cc1ccc(-n2cc(CCC(=O)NO)nn2)cc1)C(=O)OC | inactive
C[C@@H]1CCCCO[C@H](CN(C)Cc2ccccc2)[C@@H](C)CN([C@H](C)CO)C(=O)c2cc(NC(=O)Nc3cccc4ccccc34)ccc2O1 | inactive
C[C@@H]1CN([C@@H](C)CO)C(=O)c2cccc(NC(=O)Nc3ccc(C(F)(F)F)cc3)c2O[C@H]1CN(C)C(=O)NC1CCCCC1 | active
Cc1ccc(S(=O)(=O)N(C)C[C@H]2Oc3cc(C#Cc4ccncc4)ccc3S(=O)(=O)N([C@H](C)CO)C[C@@H]2C)cc1 | inactive
Cc1noc(C)c1NC(=O)N(C)C[C@H]1Oc2ccc(NC(=O)C3CC3)cc2CC(=O)N([C@@H](C)CO)C[C@H]1C | inactive
C[C@H](CO)N1C[C@H](C)[C@H](CN(C)Cc2ccc(Oc3ccccc3)cc2)Oc2ccc(NC(=O)C3CCCCC3)cc2C1=O | inactive
Cc1cc(C(=O)Nc2cccc3c2O[C@@H](CN(C)S(=O)(=O)c2cccs2)[C@H](C)CN([C@H](C)CO)C3=O)n(C)n1 | inactive
